Screens as filed in PubChem.
This is one part of a sample in which hits are shown more often than they occur.
Tg IFNy HTS = blocks Toxoplasma gondii growth in the presence of IFN-gamma. 69,000 tested, 3.8% active. activity change, negative = inhibition, % (concentration not given with the values). Toxoplasma gondii growth in IFN-gamma-treated host cells; stronger effect = lower value; in the data active = activity change below about -70%, passing the limit was not always enough;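 also: host cells are HeLa cells infected with Toxoplasma gondii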
An asterisk follows results filed as active; i = inactive; ! = not active in a repeat.

SMILES | Tg IFNy HTS
C[C@H]1CN([C@@H](C)CO)C(=O)c2cc(C#CC3(O)CCCC3)cnc2O[C@@H]1CN(C)S(=O)(=O)c1cccc(F)c1 | -112*
CCCN1CCCN(C(=O)c2coc(COc3cccc4cnccc34)n2)CC1 | 10
O=S(=O)(c1ccc(-c2noc(CCc3c[nH]c4ccccc34)n2)cc1)N1CCCC1 | -59
CO[C@H]1CC(O[C@@H]2/C(C)=C/C[C@@H]3C[C@@H](C[C@]4(CC[C@H](C)[C@@H](C5CCCCC5)O4)O3)OC(=O)[C@@H]3C=C(C)/C(=N/O)[C@H]4OC/C(=C\C=C\[C@@H]2C)[C@]43O)O[C@@H](C)C1O (stereo partly specified) | -80*
Cc1ccc(-c2nnc(-c3nc(NCCC4=CCCCC4)c4ccccc4n3)o2)cc1 | i
O=C(Cn1ncc2c(N3CCN(c4ccccn4)CC3)ncnc21)Nc1ccc(F)c(Cl)c1 | 184
O=C(Nc1cccc(F)c1)C1CC12CCN(S(=O)(=O)c1ccccc1)C2 (stereo unspecified) | -30
CCc1ncc2c(n1)CN(C(=O)Cc1ccccc1OCc1ccccc1)C2 | -2
CCn1c(C2CCCNC2)nn(Cc2cnn(-c3ccccc3F)c2)c1=O (stereo unspecified) | 5
CCOC(=O)Nc1nnc(CCc2ccccc2)s1 | 0
CCC(=O)Nc1ccc(S(=O)(=O)N2CCC3(CC2)Nc2cc(C)ccc2-n2cccc23)cc1 | -2
COc1ccc(-c2nc3c(s2)CN(S(=O)(=O)c2cc(F)ccc2C)CC3)cc1OC | -68
CCOc1cc(CCC(=O)N(C)Cc2cccc3ncccc23)on1 | -39
C[C@@H]1CN([C@@H](C)CO)S(=O)(=O)c2ccc(C#Cc3ccccc3F)cc2O[C@H]1CN(C)C(=O)Cc1cccnc1 | -90*
COc1ccc(OC)c(NC(=O)CC(=O)N2CCCCCC2)c1 | 1
COc1nn(CC(=O)Nc2nc3c(s2)CCCCCC3)c(=O)c2ccccc12 | -86*
Cc1ccc2c(c1C)-n1cccc1C1(CCN(C(=O)CC3CCCCC3)CC1)N2 | 27
O=C(Oc1ccc(Cl)cc1)c1cscc1Sc1ccc(Cl)cc1 | -101*
CC(C)Nc1nc(-c2nnc(-c3cccc(Cl)c3)o2)nc2ccccc12 | -40
O=c1[nH]nc(-c2cc3c(s2)CCCC3)o1 | -100*
O=C(O)COCCN1CCN([C@H](c2ccccc2)c2ccc(Cl)cc2)CC1 | 23
CCc1csc(-c2ccc(N3CCN(C(=O)C4CCN(C(C)=O)CC4)CC3)nc2)n1 | 11
CCN1c2ccccc2-n2cccc2C12CCN(C(=O)Nc1ccccc1C)CC2 | -82*
Cc1cncc(C(=O)N2CCC3(C2)CN(c2ccccc2)C(=O)CN3C)c1 (stereo unspecified) | 3
C#CC1(OCC(O)CN2CCN(c3cccc(C(F)(F)F)c3)CC2)CCCCC1 (stereo unspecified) | -80*
SMILES | Tg IFNy HTS
CN1[C@@H]2CC[C@H]1CC(OC(=O)c1c[nH]c3ccccc13)C2 (stereo partly specified) | -5
c1ccc(-c2ccc3c(n2)CCc2ccccc2-3)cc1 | 225
CN(C)C(=O)N1CCC(c2cc3c(ncn3C)c(NCc3ccccc3)n2)CC1 | 5
CCn1cc(CN2CCC(CNC(=O)c3cnccc3C)C2)cn1 (stereo unspecified) | -5
COc1cccc(-c2nc3c(s2)CN(S(=O)(=O)c2ccc(F)c(Cl)c2)CC3)c1 | -37
COc1cccc(OCC(=O)NCCc2csc(-c3ccc(Cl)cc3)n2)c1 | 54
Cc1ccc2nc(-c3ccc(Cl)c(C)c3)cn2c1 | -97*
Cc1ccc(CC(=O)N2CC(C(=O)N3CCCC3)C3(CCOCC3)C2)cc1 (stereo unspecified) | 14
COc1ccc2[nH]c(C(=O)N(C)CCc3noc(C(C)C)n3)c(C)c2c1 | 0
Cc1oc(-c2ccc(NC(=O)c3cccc(N(C)C)c3)cc2)nc1Cn1cccn1 | -86*
CCN(CC)c1ncnc2c1cnn2CC(=O)NCCOC | -16
CCN1C(=O)CCc2cc(NC(=O)CC(C)C)ccc21 | 5
CCOc1cc(CCC(=O)N2CCCc3c(Cl)cc(Cl)c(O)c32)on1 | -87*
Cc1ccccc1N1CC2(CCN(C(=O)Cc3ccc(F)cc3)C2)CC1=O (stereo unspecified) | -4
COc1ccc(Cl)cc1NS(=O)(=O)c1ccc2[nH]c(=O)ccc2c1 | 33
C#CC1(O)CCC2C3CCC4=Cc5oncc5CC4(C)C3CCC21C (stereo unspecified) | -86*
COc1ccc(CN(C)C[C@H]2OCCCC[C@@H](C)Oc3ccc(NC(=O)C4CCCCC4)cc3C(=O)N([C@H](C)CO)C[C@H]2C)cc1 | 39
CCN1c2cc(C)ccc2-n2cccc2C12CCN(C(=O)Nc1cc(F)ccc1F)CC2 | -51
Cc1c(C(=O)NCCCN2CCCCC2)oc2ccc3c(c12)C(O)CC1(CCCCC1)O3 (stereo unspecified) | -67
COc1cc(OC)c(C2=NOC(C(=O)N3CCCCCC3c3ccn(C)n3)C2)cc1Cl (stereo unspecified) | -1
COc1ccc(CN2CCn3c(CNC(=O)c4cccn4C)cnc3C2)cc1 | -40
O=C1NCCN(Cc2ccccc2)C12CCN(S(=O)(=O)c1ccc(F)cc1)CC2 | -10
CCN(CC)C(=O)c1cc(=O)n(CC(=O)Nc2ccc(F)cc2)c2ccccc12 | 5
COc1ccc(-n2cccn2)c(CN2CCC(n3nc(C)cc3C)C2)c1 (stereo unspecified) | -5
CC(C)N1CCOCC2(CN(C(=O)c3ccn[nH]3)CCO2)C1 (stereo unspecified) | -9
SMILES | Tg IFNy HTS
Cc1cc(C)n(Cc2nc(-c3ccc(NC(=O)c4ccccc4F)cc3)oc2C)n1 | -41
Cc1ccccc1-c1nc(CN2C(=O)CSc3ccc(S(=O)(=O)N4CCCC4)cc32)c(C)o1 | -80*
CN(C)S(=O)(=O)Oc1ccc(-c2noc(-c3ccc(OC(F)(F)F)cc3)n2)cc1 | 9
CCCCNc1c(C(=O)OC)c(=O)[nH]c2c(Cl)cccc12 | -23
CC1CCCCN1S(=O)(=O)c1ccc(NC(=O)c2cnccn2)cc1 (stereo unspecified) | 58
Cc1noc(CN(C)Cc2nc(-c3cccc(Cl)c3)oc2C)n1 | 11
COC(=O)c1ccc(NC(=O)C(=O)NCCc2sc(-c3ccc(Cl)cc3)nc2C)cc1 | 202
CCC(=O)N1CCC2(CC1)C(=O)Nc1ccc(C(=O)NC3CC3)cc12 | 3
O=C(O/N=C1/C(=O)c2ccccc2-c2ccccc21)c1ccccc1 | -103*
Cc1nn(C(C)CC(=O)Nc2ccnn2Cc2ccc3c(c2)OCO3)c(C)c1Cl (stereo unspecified) | 18
Cn1cc(Cl)c(C(=O)OCC(=O)Nc2ccccc2Cl)n1 | -27
COc1ccc(CNC(=O)c2nc(N3CCOCC3)c3ccccc3n2)cc1 | -4
O=C(NCCN1CCC(O)(c2ccc(F)cc2)CC1)c1c(F)cccc1F | 13
COc1cccc(-c2nccn2CCC2CCCN2C)c1OC (stereo unspecified) | 56
N[C@@H]1c2ccccc2C2(CCN(C(=O)c3ccc4[nH]ccc4c3)CC2)[C@H]1O | -4
COc1cccc(CN2CCN(C(=O)C3CCCO3)[C@@H](C)C2)c1 (stereo partly specified) | 11
O=C(NC1CCN(Cc2ccccn2)CC1)c1cnc(-c2ccc(Cl)cc2)nc1 | -2
CCOC(=O)c1oc2ccccc2c1NC(C)=O | 16
O=C(c1nc(-c2ccc(Cl)cc2)n2c1CCCCC2)N1CCC2(CC1)OCCO2 | 118
COc1cccc(Cn2cc(NC(=O)C3(c4cc(C)cc(C)c4)CCOCC3)cn2)c1 | -4
CC(C)c1cc(C(=O)NCc2cc(-c3ccco3)on2)n(C)n1 | 3
Cc1ccc(CN2CC[C@@H]3OC[C@H](C(=O)N4CCCO4)C[C@H]3C2)o1 | 0
Cc1ccc(-c2nc3c(s2)CN(S(=O)(=O)c2ccc(Cl)cc2)CC3)cc1 | 23
CCOCC1CN(Cc2ccoc2)Cc2cn(CC)nc21 (stereo unspecified) | 5
Cc1ccc(S(=O)(=O)N2CCN(CCCc3ccccc3)CC2)cc1 | -47
COc1ccccc1OCCN(C)C(=O)c1ccc(=O)n(C)c1 | 14
Cc1ccc(NC(=O)CN2C(=O)CCc3cc(S(=O)(=O)N4CCCCC4)ccc32)cc1C | 3
